# Measured values from PubChem BioAssay (EPA / NIEHS).
# Records with an inconclusive call do not appear. Some structures have more than one record in an assay (separate samples or runs), and their calls can disagree. Activity calls are given as the source filed them. Rule for the calls: active = hit-call score of the fitted dose curve at least 0.9, where 1 is the maximum; inconclusive = response in the unintended direction; inactive = score below 0.9.
# Biological target: Nuclear receptor subfamily 1 group I member 2 (Homo sapiens) (UniProt O75469)
# Assay: ATG_PXR_TRANS: Attagene TRANS-FACTORIAL HepG2 Assay for human Pregnane X Receptor (PXR) (AID 2283008)
# Description: ATG_TRANS is a cell-based, multiplexed-readout assay that uses HepG2, a human liver cell line, with measurements taken at 24 hours after chemical dosing in a 24-well plate.ATG_PXR_TRANS is one of 30 assay component(s) measured or calculated from the ATG_TRANS assay. It is designed to make measurements of mRNA induction, a form of inducible reporter, as detected with fluorescence intensity signals by Reverse transcription polymerase chain reaction (RT-PCR) and Capillary electrophoresis technology.Data from the assay component ATG_PXR_TRANS was analyzed into 1 assay endpoint. This assay endpoint, ATG_PXR_TRANS, was analyzed in the positive analysis fitting direction relative to DMSO as the negative control and baseline of activity. Using a type of inducible reporter, measures of mRNA for gain-of-signal activity can be used to understand the reporter gene at the transcription factor-level as they relate to the gene NR1I2. Furthermore, this assay endpoint can be referred to as a primary readout, because this assay has produced multiple assay endpoints where this one serves a reporter gene function. To generalize the intended target to other relatable targets, this assay endpoint is annotated to the nuclear receptor intended target family, where the subfamily is non-steroidal.
# Human liver HepG2 cells are transiently transfected with multiple reporter transcription units (MRTUs) in 6-well plates using FuGene 6 reagent (Roche; 3 ml FuGene/1 mg DNA). The MRTU constructs are regulated by a cis-regulating element (promoter). […] A major difference between the CIS and TRANS system is that in CIS activities of endogenous TFs are measured, whereas the TRANS assay evaluates changes in activities of exogenous, chimeric NR-Gal4 proteins. […] At the end of 24 hour incubation, total RNA was isolated using TriZol reagent (Invitrogen). The isolated RNA is then reverse-transcribed using oligo(dT) primer and Mo-MLV reverse transcriptase (Invitrogen) with DNAse I (Ambion) treatment for 30 min. The one-tenth of the produced cDNA was amplified by PCR using Taq DNA polymerase (Invitrogen) and two reporter sequence-specific primers. The PCR products were fluorescently labeled by primer extension with 6-arboxyfluorescein (6-FAM) 5'-labeled reporter sequence-specific primer (2 min at 95 C, 20 s at 68 C and 10 min at 72 C) and these products were digested with 5U of HpaI (New England Biolabs) for 2h at 37 C. The fragments were purified using Qiaquick PCR columns (Qiagen), analyzed on an ABI 3130xL genetic analyzer (Applied Biosystems) with peak positions identified by using a set of X-rhodamine (ROX)-labeled MapMarker1000 molecular weight standards (BioVentures). The raw capillary electrophoresis data was processed using Attagraph software (Attagene).
# Sequence of Nuclear receptor subfamily 1 group I member 2 (Homo sapiens) (O75469 whole entry, looked up): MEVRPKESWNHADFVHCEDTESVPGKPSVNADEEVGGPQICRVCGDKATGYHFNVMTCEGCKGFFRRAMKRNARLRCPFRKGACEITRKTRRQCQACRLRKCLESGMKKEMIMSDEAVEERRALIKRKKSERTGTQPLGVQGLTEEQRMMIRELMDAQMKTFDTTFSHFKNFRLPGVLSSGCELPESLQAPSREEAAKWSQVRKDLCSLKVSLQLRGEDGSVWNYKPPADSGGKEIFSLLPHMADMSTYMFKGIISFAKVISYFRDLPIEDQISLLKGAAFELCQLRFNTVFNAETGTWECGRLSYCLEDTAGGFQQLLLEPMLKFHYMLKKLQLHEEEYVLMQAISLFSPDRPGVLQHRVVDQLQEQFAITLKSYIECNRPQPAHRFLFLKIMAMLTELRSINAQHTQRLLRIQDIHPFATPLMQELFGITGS
Structure (SMILES),outcome,AC50
O=C(O)C=C(C(F)(F)F)C(F)(F)F,inactive,–
Nc1cc(Cl)c(N)c(Cl)c1,–,19.8 µM (active)
Nc1ccc(S(=O)(=O)Nc2nccs2)cc1,inactive,–
NC(=O)C(F)(F)C(F)(F)C(F)(F)C(F)(F)F,inactive,–
O=S(=O)(O)C(F)(F)C(F)(F)C(F)(F)C(F)(F)C(F)(F)C(F)(F)C(F)(F)F,inactive,33.5 µM (active)
O=S(=O)(OCCOC(F)(F)F)C(F)(F)F,inactive,–
Nc1ccc(Oc2cccc(Oc3ccc(N)cc3)c2)cc1,–,22.1 µM (active)
CCCCNc1ccccc1,inactive,–
CC(C)(C)c1ccc(OC2CCCCC2O)cc1 (stereo not given),–,2.96 µM (active)
C=CC(=O)OCC(F)(F)C(F)(F)C(F)(F)C(F)(F)C(F)(F)C(F)(F)C(F)(F)F,inactive,–
O=C(CC(=O)C(F)(F)C(F)(F)F)C(F)(F)F,inactive,–
CC(Cc1ccc(O)c(O)c1)C(C)Cc1ccc(O)c(O)c1 (stereo not given),–,6.87 µM (active)
CCCCOc1ccc(N)cc1,inactive,–
Oc1ccc(Nc2ccccc2)cc1,–,20.5 µM (active)
CCc1c(Br)c(Br)c(Br)c(Br)c1Br,–,7.09 µM (active)
O=C(O)C(F)(F)C(F)(F)C(F)(F)C(F)(F)C(F)(F)C(F)(F)C(F)(F)C(F)(F)C(F)(F)C(F)(F)C(F)(F)C(F)(F)F,inactive,–
O=C(O)C(F)(F)C(F)(F)C(F)(F)F,inactive,–
c1ccc(B(c2ccccc2)c2ccccc2)cc1,–,4.69 µM (active)
CCN(CC)c1ccc2c(C)cc(=O)oc2c1,–,3.63 µM (active)
CC(=O)Nc1ccc(N=Nc2cc(C)ccc2O)cc1,–,14.1 µM (active)

Structure (SMILES),outcome,AC50
Cc1cccc(N(C)C)c1,inactive,–
C#C[C@]1(O)CC[C@H]2[C@@H]3CCc4cc(OC)ccc4[C@H]3CC[C@@]21C,–,4.66 µM (active)
O=C(O)C(F)(OC(F)(F)C(F)(OC(F)(F)C(F)(OC(F)(F)C(F)(F)C(F)(F)F)C(F)(F)F)C(F)(F)F)C(F)(F)F (stereo not given),inactive,–
CCCCCCOC(=O)c1ccccc1O,inactive,–
CCCCOCCOCCOC(=O)CCCCC(=O)OCCOCCOCCCC,inactive,–
C=C(C)C(=O)OCC(F)(F)C(F)(F)C(F)(F)F,inactive,–
CCN(Cc1cccc(S(=O)(=O)O)c1)c1ccc(C(=C2C=CC(=[N+](CC)Cc3cccc(S(=O)(=O)O)c3)C=C2)c2ccc(O)cc2S(=O)(=O)[O-])cc1,inactive,–
CS(C)(=O)=O,inactive,–
C1COCCN1,inactive,–
CC(C)OC(=O)c1ccccc1C(=O)OC(C)C,–,5.74 µM (active)
CC(CCl)OP(=O)(OC(C)CCl)OC(C)CCl (stereo not given),–,0.801 µM (active)
O=C(Cl)C(F)(F)C(F)(F)C(F)(F)C(F)(F)C(F)(F)C(F)(F)C(F)(F)C(F)(F)F,–,54.5 µM (active)
OCCCC(F)(F)C(F)(F)C(F)(F)C(F)(F)C(F)(F)C(F)(F)C(F)(F)F,inactive,–
CCCCC(CC)COP(=O)(O)OCC(CC)CCCC (stereo not given),–,15.4 µM (active)
C=C(C)C(=O)OCC(F)(F)C(F)(F)C(F)(F)C(F)(F)C(F)(F)C(F)(F)C(F)(F)F,inactive,–
FC(F)(F)C(F)(F)C(F)(F)C(F)(F)C(F)(F)C(F)(F)CC1CO1 (stereo not given),inactive,–
CC(C)c1ccccc1N,inactive,–
OCCCC(F)(F)C(F)(F)C(F)(F)F,inactive,–
O=C(O)C(F)(F)C(F)(F)C(F)F,inactive,–
